Assay results published in PubChem BioAssay (NCATS).
Inconclusive results are not listed. The source made the active and inactive calls. Unless noted, calls come from the whole dose curve; as a rule, active = well fitted curve in the direction sought with a large enough effect; inconclusive = small, poorly fitted or top-dose-only effect, or another doubt; inactive = no such curve, though single readings can be large; an effect the other way counts as inactive or inconclusive.

What was measured:
[1] = target: Aldehyde dehydrogenase, mitochondrial (Homo sapiens) (UniProt P05091); assay: qHTS for Inhibitors of the Aldehyde Dehydrogenase Family (ALDH2) Confirmatory screens (AID 2061303; active = well fitted inhibition curve with a large enough effect; title and protocol of this record describe different tests; note: nearly all actives have a fitted effect of over 45% in size)
[2] = qHTS for Inhibitors of the Aldehyde Dehydrogenase Family (ALDH1A2, ALDH1A3, ALDH2, ALDH3A1) (AID 2061307); note: nearly all actives have a fitted effect of over 50% in size; for Potency: test system not described further here
[3] = target: Aldehyde dehydrogenase, mitochondrial (Homo sapiens) (UniProt P05091); assay: qHTS for Inhibitors of the Aldehyde Dehydrogenase Family (ALDH2) Primary screen (AID 2061308); note: nearly all actives have a fitted effect of over 55% in size
[4] = target: Retinaldehyde dehydrogenase 3 (Homo sapiens) (UniProt P47895); assay: qHTS for Inhibitors of the Aldehyde Dehydrogenase Family (ALDH1A3) Confirmatory screens (AID 2061311); note: nearly all actives have a fitted effect of over 60% in size
[5] = target: Retinal dehydrogenase 2 (Homo sapiens) (UniProt O94788); assay: qHTS for Inhibitors of the Aldehyde Dehydrogenase Family (ALDH1A2) Confirmation screens (AID 2061314); note: nearly all actives have a fitted effect of over 65% in size
[6] = target: Retinaldehyde dehydrogenase 3 (Homo sapiens) (UniProt P47895); assay: qHTS for Inhibitors of the Aldehyde Dehydrogenase Family (ALDH1A3) Primary screen (AID 2061315)
[7] = target: Aldehyde dehydrogenase 1A1 (Homo sapiens) (UniProt P00352); assay: qHTS for Inhibitors of the Aldehyde Dehydrogenase Family (ALDH1A1) Confirmatory screens (AID 2061316); note: nearly all actives have a fitted effect of over 65% in size

Measured: Potency
Potency is the fitted concentration of half-maximal effect.

N#Cc1ccccc1OC1=NS(=O)(=O)c2ccccc21
inactive: all assays above

Cc1cc(NC(=O)c2ccc([S+](=O)([O-])NCc3ccc(Cl)c(Cl)c3)cc2)no1
inactive: all assays above

CCOC(=O)c1ccc(O)c2ncc(-c3ccc(C(=N)N)cc3)cc12
active: [4] 10.1 µM
not listed: [6]
inactive: all other assays above

Cc1cc(C)nc(NC(=S)N2CCN(c3ccc4ccccc4c3)CC2)c1
active: [1] 11.3 µM | [2] 3.55 µM | [3] 11.2 µM | [4] 7.12 µM | [5] 12.7 µM | [7] 2.83 µM

O=[N+]([O-])c1ccc(S(=O)(=O)c2ccc(Cl)cc2)nc1
active: [1] 0.504 µM | [2] 2.82 µM | [3] 0.251 µM | [4] 28.2 µM | [5] 3.16 µM | [7] 0.283 µM

Cn1ncc(-c2nnc(-c3ccccc3)n2CCCn2ccnc2)c1N
inactive: all assays above

O=C(O)c1ccc(O)c2ncc(N3CCCN(C4CCCC4)CC3)cc12
active: [4] 14.2 µM
not listed: [6]
inactive: all other assays above

OCc1cccc(-c2noc(-c3ccccc3F)n2)c1
active: [2] 10.7 µM | [4] 5.65 µM
not listed: [6]
inactive: all other assays above

O=C1Nc2ccccc2/C1=C\c1cc(F)c(O)c(F)c1
inactive: [1] | [2]
active: [3] 1.12 µM | [4] 3.16 µM | [5] 5.62 µM | [7] 8.96 µM

O=C(O)c1cccc(-c2noc(-c3cccc(C(F)(F)F)c3)n2)c1
active: [2] 0.956 µM | [4] 0.504 µM
not listed: [6]
inactive: all other assays above

O=C(NN1CCCC1)NS(=O)(=O)c1ccc(Cl)cc1
not listed: [6]
inactive: all other assays above

Nc1nnc(-c2ccc3ccccc3c2)o1
inactive: all assays above

COc1ccc(C2Nc3ccccc3C(=O)N2CCO)cc1COc1ccc(NC(C)=O)cc1 (stereo not given)
inactive: [3] | [6]
active: [1] 2 µM | [2] 3.18 µM | [4] 10 µM | [5] 14.2 µM | [7] 22.5 µM

O=C(NCCN1CCCC1)[C@H](Cc1ccc(OS(=O)(=O)c2cccc3cnccc23)cc1)NS(=O)(=O)c1cccc2cnccc12
not listed: [5] | [7]
inactive: all other assays above

O=C(O)c1cccc(-c2noc(-c3cccc(Cl)c3)n2)c1
active: [2] 0.381 µM | [4] 0.201 µM | [6] 0.562 µM
inactive: [1] | [3]

c1cncc(-c2ccc(CNc3nc(C4CCCC4)nc4ccccc34)cc2)c1
active: [4] 11.3 µM
inactive: all other assays above

N#Cc1c(C(=O)c2cccs2)no[n+]1[O-]
active: [1] 3.98 µM | [2] 2.24 µM | [3] 0.282 µM | [4] 1.59 µM | [5] 3.16 µM | [7] 0.225 µM

CCc1nn2c(=O)cc(-c3ccncc3)nc2s1
active: [5] 25.2 µM
inactive: all other assays above

O=C(O)c1cccc(-n2cccc2)c1
not listed: [5]
inactive: all other assays above

O=C1c2ccccc2C(=O)N1c1ncccc1O
not listed: [5]
inactive: all other assays above
